DT40 TDP1 CPT: qHTS for Inhibitors of human tyrosyl-DNA phosphodiesterase 1 (TDP1): qHTS in cells in presence of CPT; AID 686979, 2013; 12% of 420,000 active; chicken DT40 Tdp1-/-;hTDP1 cells + 20 nM CPT, ATP luminescence, 48 h; Potency, µM (top dose mostly 46.2 µM), for inactives: at the top dose activity change, negative = growth inhibition, usual class: inhibitors; also: potency is read from the fitted curve at half-maximal effect; % is scaled to controls: 0 for no effect and ±100 for the full control effect; nearly all actives have a fitted effect of over 55% in size
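Chicken DT40 Tdp1-/- cells stably complemented with human TDP1 were seeded at 400 cells/well in medium containing 20 nM camptothecin, exposed to pin-transferred compounds, and grown at 37 °C for at least 48 hr. Viability was read as ATP luminescence.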
DT40 TDP1 no CPT: qHTS for Inhibitors of human tyrosyl-DNA phosphodiesterase 1 (TDP1): qHTS in cells in absence of CPT; DT40 Tdp1-/- hTDP1 cells, no CPT, ATP luminescence, 48 h; Potency, µM (doses to about 46.2 µM), without a hit: at the highest dose activity change, negative = growth inhibition, most hits filed as inhibitors; 15% of 420,000 active; AID 686978, 2013; also: potency is read from the fitted curve at half-maximal effect; % is scaled to controls: 0 for no effect and ±100 for the full control effect; nearly all actives have a fitted effect of over 55% in size
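Cells were dispensed at 400 per well, compounds added by pin tool, plates incubated ≥48 hr at 37 °C, then CellTiter-Glo added for 30 min at room temperature before luminescence reading. Line: DT40 Tdp1-/- complemented with hTDP1; camptothecin omitted.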
IL1B secr inh: qHTS for Inhibitors of Inflammasome Signaling: IL-1-beta AlphaLISA Primary Screen. THP-1 LPS/ATP IL-1B secretion, AlphaLISA, 16 h; stronger effect = lower value. activity change, % at 57.5 µM. 4.7% of 360,000 active. AID 743279, 2014; in the data active = activity change below about -50%; inconclusive = mostly about -30% to -49%; also: % is scaled to controls: 0 for no effect and ±100 for the full control effect
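THP-1 cells pretreated 1 hr with compounds (up to 57.5 uM final), then stimulated with LPS (250 ng/mL final) plus ATP (1.25 mM final); secreted IL-1B measured by AlphaLISA after 16 hr, decreased signal indicating inhibition.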
TGFb SMAD3 inh: qHTS for Inhibitors of TGF-b | AID 588855, 2011 | HepG2 CAGA-GFP TGF-b/SMAD3 reporter, GFP fluorescence, 18 h; TGF-beta stimulated, 500 pg/mL final | 1.2% of 410,000 active | Potency, µM (top dose mostly 46.1 µM), without a hit: at the highest dose activity, negative = inhibition, hits mostly inhibitors; also: potency is read from the fitted curve at half-maximal effect; % is scaled to controls: 0 for no effect and ±100 for the full control effect; nearly all actives have a fitted effect of over 65% in size
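Cell-based qHTS in HEPG2 carrying a CAGA-GFP Smad reporter; compounds added before 500 pg/mL final TGF-beta, 18 h incubation at 37 degrees C, GFP fluorescence quantified per cell by imaging cytometry.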
TDP1 inh: qHTS Assay for Inhibitors of Tyrosyl-DNA Phosphodiesterase (TDP1) | Tyrosyl-DNA phosphodiesterase 1 (Homo sapiens), Q9NUW8 | recombinant TDP1, AlphaScreen DNA substrate cleavage | Potency, µM (top dose mostly 130 µM), without a hit: top-dose activity change, negative = inhibition, actives largely listed as inhibitors | 0.28% of 350,000 active | AID 485290, 2010; also: potency is read from the fitted curve at half-maximal effect; % is scaled to controls: 0 for no effect and ±100 for the full control effect; nearly all actives have a fitted effect of over 40% in size
Target sequence (Q9NUW8 whole entry, looked up): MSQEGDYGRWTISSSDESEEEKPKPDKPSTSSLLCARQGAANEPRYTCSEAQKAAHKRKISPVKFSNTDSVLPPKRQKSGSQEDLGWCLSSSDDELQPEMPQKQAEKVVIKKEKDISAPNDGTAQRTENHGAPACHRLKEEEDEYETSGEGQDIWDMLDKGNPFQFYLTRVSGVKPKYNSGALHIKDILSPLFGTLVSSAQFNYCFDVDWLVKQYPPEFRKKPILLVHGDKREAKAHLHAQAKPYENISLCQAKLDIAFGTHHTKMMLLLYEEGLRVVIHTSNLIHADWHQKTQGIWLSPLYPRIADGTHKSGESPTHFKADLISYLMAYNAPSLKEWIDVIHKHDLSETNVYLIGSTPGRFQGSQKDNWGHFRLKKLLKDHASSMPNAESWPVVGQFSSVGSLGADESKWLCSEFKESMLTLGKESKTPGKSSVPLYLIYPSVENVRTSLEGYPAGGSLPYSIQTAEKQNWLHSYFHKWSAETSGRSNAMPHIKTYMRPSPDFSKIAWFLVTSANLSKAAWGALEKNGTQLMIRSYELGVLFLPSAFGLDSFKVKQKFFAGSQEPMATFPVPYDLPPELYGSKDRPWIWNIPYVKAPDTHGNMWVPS
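Compounds were preincubated with Tdp1 (1 nM final) for 15 min at room temperature before substrate (15 nM final) started a 5 min reaction; beads (10 ug/ml final) were then added for 10 min before AlphaScreen detection.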
HepG2 tox: qHTS for Inhibitors of TGF-b: Cytotox Counterscreen; HepG2 CAGA-GFP viability, ATP luminescence, 18 h; AID 588856, 2011; 0.76% of 410,000 active; Potency, µM (doses to about 46.1 µM), for inactives: at the top dose activity change, negative = cytotoxicity, hits mostly cytotoxic; also: potency is read from the fitted curve at half-maximal effect
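HepG2 CAGA-GFP cells (1000/well, DMEM with 1% FBS) received compound, then TGF-beta at 500 pg/mL final, and were incubated 18 hours at 37 degrees C. Viability was read by CellTiter-Glo luminescence. Media-only wells were set as complete cell-killing and DMSO as no toxicity.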
The depositor's hits bear a star; ? = inconclusive; . = no result given; ! = repeats disagree; [ ] = another dose, or the depositor's remark. Shown are actives, neighbours in structure and some others; about 19% of the full set was active somewhere. Unless noted, calls follow the shape of the dose curve; as a rule, active = well fitted curve in the direction sought with a large enough effect; inconclusive = small, poorly fitted or top-dose-only effect, or another doubt; inactive = no such curve, though single readings can be large; an effect the other way counts as inactive or inconclusive.

SMILES	DT40 TDP1 CPT	DT40 TDP1 no CPT	IL1B secr inh	TGFb SMAD3 inh	TDP1 inh	HepG2 tox
CCc1ccc(NC(=O)CN(C(=O)N2CCN(CC)CC2)S(=O)(=O)c2ccc(C)cc2)cc1	1%	-3%	-55*	0%	.	-1%
COc1cccc(/C=N/Nc2ncnc3c2ncn3Cc2ccccc2)c1O	3.7µM*	4.6µM*	-52*	?	8%	-35%
O=C(O)CSCc1nc2ccccc2[nH]1	7%	-3%	18	-3%	-2%	-2%
Cc1nc(NCC(=O)c2c[nH]c3ccccc23)sc1C	6.3µM*	?	.	?	.	-17%
CSc1cccc(NC(=O)CC2Oc3ccccc3NC2=O)c1 (centres undefined)	3%	-17%	4	?	.	-10%
CC[C@@]1(C(=O)OC)N[C@H](CN(C)C(=O)c2ccccc2)[C@@H]2C(=O)N(Cc3ccccc3)C(=O)[C@@H]21	-8%	-12%	-5	?	1%	9%
O=C(N/N=C/c1c[nH]c2ccccc12)c1cc(-c2ccc(-c3ccccc3)cc2)n[nH]1	?	?	78	?	6%	-76%
O=C(NCC12CC3CC(CC(C3)C1)C2)c1cc2nc(-c3ccc(Cl)cc3)cc(C(F)(F)F)n2n1	.	.	.	10%	6%	4%
O=C(OCC(=O)N(CCc1ccccc1)Cc1ccccc1)c1ccccc1O	18µM*	?	5	2%	0%	2%
COc1ccc(NS(=O)(=O)c2cccc(C(=O)NNC(=O)c3ccccc3OC)c2)cc1	-23%	?	19	-12%	0%	-11%
CC[C@]12c3[nH]c4ccc(Cl)cc4c3CCN1C(=O)[C@@H](CC(=O)NCCc1ccccn1)C[C@@H]2C(=O)N1CCN(C(=O)c2ccco2)CC1	-27%	?	41	?	4%[56.1 µM]	-1%
COc1ccc(-c2cc3c(=O)n(CC(=O)NCc4ccc(C)cc4)ncn3n2)cc1	7.3µM*	6.5µM*	17	1%	.	-3%
COCCNC(=O)c1cc(-c2ccccc2OC)on1	10µM*	12µM*	34	-6%	7%	-16%
O=C(Nc1ccc(Cl)c(S(=O)(=O)N2CCCCC2)c1)c1cccnc1	18µM*	?	0	-23%	-3%	-33%
Cc1ccccc1N(C(=O)CCCC(=O)Nc1ccccn1)C(C(=O)NC1CCCC1)c1ccc(O)cc1 (centres undefined)	-10%	?	3	?	3%	10%
O=C1CSC2(C(=O)N(Cc3ccccc3F)c3ccccc32)N1c1cccc(C(F)(F)F)c1 (centres undefined)	.	.	.	11µM*	8%	-11%
Cc1ccc(Cl)cc1N1CCN(C(=O)c2cc3c(=O)oc4ccccc4c3s2)CC1	-12%	8%	.	-16%	0%	-12%
O=C1NC(=Nc2ccccc2Cl)S/C1=C\c1cccc([N+](=O)[O-])c1O	-14%	?	11	-23%	11%	-21%
N#CC(=C1C=C(Br)C(=NO)C=C1Cl)c1cccc2ccccc12	?	?	-19	?	.	-70%
COc1cc(OC)c(NS(=O)(=O)c2c(C(=O)N3CCCCC3)c(C)n(C)c2C)cc1Cl	1%	1%	-13	-7%	.	-11%
CCOc1ccc(CNC(=O)CCS(=O)(=O)c2cc3c4c(c2)CCN4C(=O)CC3)cc1	-8%	-14%	.	-26%	-5%	-15%
O=C(Nc1ccc(-c2nc3ccccc3o2)cc1)c1ccc(N2CCOCC2)c([N+](=O)[O-])c1	7.3µM*	4.6µM*	-16	?	0%	-36%
COc1cc(C2c3cc4c(cc3OC(NNC(N)=O)C2C)OCO4)cc(OC)c1OC (centres undefined)	1.3µM*	1.3µM*	-66*	?	.	-28%
O=C(COc1ccccc1[N+](=O)[O-])N1CCC(Cc2ccccc2)CC1	14%	-19%	?	9%	-1%	7%
COc1ccc(C)cc1NC(=O)CN1CCN(S(=O)(=O)c2ccc(C(C)C)cc2)CC1	?	16µM*	-17	-29%	3%	-12%
SMILES	DT40 TDP1 CPT	DT40 TDP1 no CPT	IL1B secr inh	TGFb SMAD3 inh	TDP1 inh	HepG2 tox
COc1ccccc1CNC(=O)CN(C)S(=O)(=O)c1cccc2cccnc12	-3%	-17%	4	-1%	.	9%
CCCCCOC(=O)CSc1nc2c(c(=O)[nH]c(=O)n2C)n1CCc1ccccc1	?	?	16	8%	6%	13%
CCc1nnc2c(Nc3ccc(Br)c(C)c3)nc3ccccc3n12	-15%	-6%	.	10%	-1%	-5%
Cc1nn(S(=O)(=O)c2ccc(Cl)cc2)c(C)c1Sc1ccc([N+](=O)[O-])cc1	16µM*	16µM*	-10	?	6%	2%
CCCOc1cccc(-c2nnc(NC(=O)c3ccco3)s2)c1	?	21µM*	10	?	2%	-70%
CCc1ccc(NC(=S)N2CCN(S(=O)(=O)c3ccccc3)CC2)cc1	-27%	17%	-17	0%	4%	-5%
COc1cc2c(cc1OC)CN(C(=O)c1ccc(S(=O)(=O)N3CCCCC3)cc1)CC2	26µM*	16µM*	-2	-6%	2%	-14%
Oc1ccc(C2CNCc3sccc32)cc1O (centres undefined)	15µM*	21µM*	3	-26%	11%[56.1 µM]	-20%
CCN1CCCC1CNC(=O)c1cnn(-c2ncc(C)c(-c3ccc(F)cc3)n2)c1C(C)C (centres undefined)	-3%[9.04 µM]	-16%	.	.	.	.
CCOc1ccccc1N=NC1C(=O)N(C(N)=S)N=C1C (centres undefined)	16µM*	3.7µM*	41	-21%	.	0%
CCN(CC)c1ccc(NC(=O)c2cnn(-c3ccccc3)c2-n2cccc2)c(C)c1	15µM*	10µM*	.	0%	0%	-16%
Cc1nc2nc(C)n(CCN3CCOCC3)c(=O)c2c(-c2cccc([N+](=O)[O-])c2)c1C(=O)CCCCCCCCCCN1CCC(c2ccccc2)(c2ccccc2)CC1	?	?	-99*	7.1µM*	.	11µM*
O=S(=O)(Nc1ccc(-c2ccc(N3CCCCC3)nn2)cc1)c1ccc(OC(F)(F)F)cc1	?	16µM*	.	?	3%	-19%
CCOC(=O)C(=Cc1ccc(F)cc1)C(=O)OCC	.	.	.	.	3%	.
COc1ccc(-c2cc(C(=O)Nc3ccccc3N3CCOCC3)c3ccccc3n2)cc1OC	7.3µM*	4.6µM*	-52*	-25%	8%	-8%

Compound activity deposited in PubChem BioAssay by National Center for Advancing Translational Sciences (NCATS).
